Measured values: PubChem BioAssay

What follows are compounds tested against Neurogenic locus notch homolog protein 2 (Homo sapiens) (UniProt Q04721) (assay: small molecules binding Notch2 protein – biochemical, small-molecule microarray, 635 nm fluorescence, stem cell growth factors, primary screen (AID 1073)). Details: higher = more signal.
Neurogenic locus notch homolog protein 2 (Homo sapiens), sequence (Q04721 whole entry, looked up): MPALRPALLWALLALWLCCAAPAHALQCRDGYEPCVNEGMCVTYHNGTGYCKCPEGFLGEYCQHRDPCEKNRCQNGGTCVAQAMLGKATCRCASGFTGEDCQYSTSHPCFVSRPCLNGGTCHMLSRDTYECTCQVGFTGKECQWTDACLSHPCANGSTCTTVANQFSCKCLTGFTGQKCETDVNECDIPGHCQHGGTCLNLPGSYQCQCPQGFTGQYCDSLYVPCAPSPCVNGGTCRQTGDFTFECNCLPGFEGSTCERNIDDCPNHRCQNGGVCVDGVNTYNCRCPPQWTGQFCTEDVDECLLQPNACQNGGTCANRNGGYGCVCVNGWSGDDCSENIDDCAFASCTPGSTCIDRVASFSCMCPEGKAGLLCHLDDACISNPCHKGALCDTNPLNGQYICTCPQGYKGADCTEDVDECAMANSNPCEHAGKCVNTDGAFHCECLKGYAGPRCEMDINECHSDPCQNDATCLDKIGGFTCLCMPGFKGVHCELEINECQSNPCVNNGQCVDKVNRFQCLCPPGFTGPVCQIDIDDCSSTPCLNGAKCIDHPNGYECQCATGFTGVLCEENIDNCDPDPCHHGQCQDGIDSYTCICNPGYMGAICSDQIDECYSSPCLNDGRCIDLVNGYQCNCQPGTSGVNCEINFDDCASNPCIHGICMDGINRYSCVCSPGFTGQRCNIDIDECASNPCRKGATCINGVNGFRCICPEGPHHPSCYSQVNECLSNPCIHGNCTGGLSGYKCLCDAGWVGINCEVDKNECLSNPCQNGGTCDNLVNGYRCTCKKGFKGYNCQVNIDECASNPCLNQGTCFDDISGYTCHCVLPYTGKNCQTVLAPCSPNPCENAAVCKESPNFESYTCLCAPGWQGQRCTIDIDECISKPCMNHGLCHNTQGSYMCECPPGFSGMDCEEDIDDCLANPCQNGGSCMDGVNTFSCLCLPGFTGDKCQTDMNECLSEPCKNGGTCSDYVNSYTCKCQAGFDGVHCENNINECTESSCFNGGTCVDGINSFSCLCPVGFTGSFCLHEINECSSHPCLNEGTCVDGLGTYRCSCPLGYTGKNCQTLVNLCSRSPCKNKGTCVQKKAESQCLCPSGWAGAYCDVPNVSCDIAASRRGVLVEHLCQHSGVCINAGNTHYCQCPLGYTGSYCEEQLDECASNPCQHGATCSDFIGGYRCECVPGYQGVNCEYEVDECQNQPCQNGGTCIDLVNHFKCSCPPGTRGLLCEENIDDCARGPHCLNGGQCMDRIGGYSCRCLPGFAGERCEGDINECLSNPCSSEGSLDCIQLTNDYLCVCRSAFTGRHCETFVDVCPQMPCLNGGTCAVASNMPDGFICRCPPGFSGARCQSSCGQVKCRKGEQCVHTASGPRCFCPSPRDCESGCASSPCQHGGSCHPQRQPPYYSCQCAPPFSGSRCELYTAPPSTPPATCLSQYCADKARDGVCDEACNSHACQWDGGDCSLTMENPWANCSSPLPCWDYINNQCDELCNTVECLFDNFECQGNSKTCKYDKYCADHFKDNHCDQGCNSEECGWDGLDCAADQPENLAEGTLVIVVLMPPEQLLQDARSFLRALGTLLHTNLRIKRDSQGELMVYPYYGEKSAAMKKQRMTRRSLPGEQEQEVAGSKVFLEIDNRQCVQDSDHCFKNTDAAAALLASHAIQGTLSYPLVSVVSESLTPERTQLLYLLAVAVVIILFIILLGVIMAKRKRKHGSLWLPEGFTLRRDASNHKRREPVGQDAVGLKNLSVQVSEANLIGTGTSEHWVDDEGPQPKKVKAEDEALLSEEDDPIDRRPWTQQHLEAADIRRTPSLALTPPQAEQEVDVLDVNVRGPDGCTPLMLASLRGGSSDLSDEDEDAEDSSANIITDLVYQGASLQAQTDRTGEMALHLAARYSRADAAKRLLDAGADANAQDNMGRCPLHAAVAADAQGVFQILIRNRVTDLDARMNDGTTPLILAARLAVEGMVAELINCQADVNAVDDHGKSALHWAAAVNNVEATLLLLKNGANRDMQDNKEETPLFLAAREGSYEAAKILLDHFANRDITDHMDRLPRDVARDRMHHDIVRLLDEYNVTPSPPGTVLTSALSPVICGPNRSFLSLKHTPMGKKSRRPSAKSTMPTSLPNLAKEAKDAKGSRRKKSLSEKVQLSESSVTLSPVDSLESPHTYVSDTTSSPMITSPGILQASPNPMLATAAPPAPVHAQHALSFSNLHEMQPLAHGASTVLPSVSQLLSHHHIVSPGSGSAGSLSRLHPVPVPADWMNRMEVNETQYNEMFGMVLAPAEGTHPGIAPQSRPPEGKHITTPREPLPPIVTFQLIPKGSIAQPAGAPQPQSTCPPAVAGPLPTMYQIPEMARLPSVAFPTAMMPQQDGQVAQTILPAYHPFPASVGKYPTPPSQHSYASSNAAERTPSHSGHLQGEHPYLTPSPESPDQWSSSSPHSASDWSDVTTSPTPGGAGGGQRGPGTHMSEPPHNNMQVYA

In order of rising composite z-score:
1. COc1ccc([Si](C)(C)[C@H]2[C@H](CCn3cc([C@H](O)c4ccccc4)nn3)O[C@@]3(C(=O)N(Cc4ccc(N5CCOC5=O)cc4)c4ccccc43)[C@@H]2C)cc1  -1.11
2. CCCCN1CC=CC23O[C@@H]4/C=C\CCC(C)OC(=O)C4[C@H]2C(=O)N(CCCCCCO)[C@@H]3C1=O (stereo partly specified)  -0.625
3. CC1CC/C=C\[C@H]2OC34C=CCN(c5ccc6ccccc6c5)C(=O)[C@H]3N(C(CO)C(C)C)C(=O)[C@@H]4C2C(=O)O1 (stereo partly specified)  -0.477
4. O=C1O[C@@H](c2ccccc2)[C@@H](c2ccccc2)N2[C@@H](c3ccc(O)cc3)[C@]3(C(=O)Nc4ccc(C#CC5=CCCCC5)cc43)[C@@H](C(=O)N3CCN(c4ncccn4)CC3)[C@H]12  0.846
5. CCOC(=O)C[C@H]1[C@H](OC(=O)c2ccc(-c3ccccc3)cc2)[C@@H](NC(=O)c2ccc3ccccc3n2)c2cc(OCCCO)ccc2N1C(=O)c1ccccc1  1.01
6. CCOC(=O)[C@H]1C/C=C/C[C@H](C(=O)OCC)C(=O)O[C@H]2[C@@H](OC)O[C@H](CO)[C@@H](OC(=O)Nc3ccc(OC)cc3)[C@@H]2OC1=O  1.16
7. COCCOC(=O)N1C(=O)[C@@]2(c3cc(C#CCC(C(=O)OC)C(=O)OC)ccc31)[C@H](c1ccc(OCCO)cc1)N1[C@H](c3ccccc3)[C@H](c3ccccc3)OC(=O)[C@H]1[C@@H]2C(=O)N1CCN(c2ncccn2)CC1  1.25
8. COc1cc(OC)c(C(O)C2C=CC3C(=O)N(c4ccccc4)C(=O)C3N2Nc2ccc(C#N)cc2)cc1Br (stereo unspecified)  1.31
9. COc1ccc(NN2C(C(O)c3ccccn3)C=CC3C(=O)N(C4CCCCC4)C(=O)C32)cc1 (stereo unspecified)  1.59
10. CCCCC(CC)C(O)C1C=CC2C(=O)N(c3ccccc3)C(=O)C2N1Nc1ccc([N+](=O)[O-])cc1 (stereo unspecified)  1.73

What follows are compounds tested against Pro-neuregulin-1, membrane-bound isoform (Homo sapiens) (UniProt Q02297) (assay: small molecules binding neuregulin-1 protein – biochemical, small-molecule microarray, fluorescence 635/667, psychiatric disease protein project, primary screen (AID 1075;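 further: score combines 667 nm spot fluorescence with signal to noise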)). Details: NRG1 binding, 635 nm fluorescence, higher = more signal.
Pro-neuregulin-1, membrane-bound isoform (Homo sapiens), sequence (Q02297 whole entry, looked up, canonical isoform): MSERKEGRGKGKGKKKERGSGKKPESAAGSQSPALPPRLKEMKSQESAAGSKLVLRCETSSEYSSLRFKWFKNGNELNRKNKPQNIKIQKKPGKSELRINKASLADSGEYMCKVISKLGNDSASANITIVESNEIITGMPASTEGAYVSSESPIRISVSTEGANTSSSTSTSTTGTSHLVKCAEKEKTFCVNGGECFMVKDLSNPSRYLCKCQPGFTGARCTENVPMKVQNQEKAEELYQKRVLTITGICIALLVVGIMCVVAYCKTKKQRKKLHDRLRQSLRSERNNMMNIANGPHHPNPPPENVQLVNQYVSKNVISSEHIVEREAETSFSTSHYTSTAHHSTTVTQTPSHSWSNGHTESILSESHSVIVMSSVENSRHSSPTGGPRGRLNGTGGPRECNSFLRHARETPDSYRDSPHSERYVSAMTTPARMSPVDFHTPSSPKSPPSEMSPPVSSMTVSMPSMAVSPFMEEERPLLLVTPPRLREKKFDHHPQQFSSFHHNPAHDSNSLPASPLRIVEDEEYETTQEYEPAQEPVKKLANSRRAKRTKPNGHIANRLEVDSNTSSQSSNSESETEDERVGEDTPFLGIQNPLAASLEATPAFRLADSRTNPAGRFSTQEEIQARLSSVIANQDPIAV

In order of falling composite z-score:
1. COCCOC(=O)N1C(=O)[C@@]2(c3cc(C#CC4(O)CCCCCC4)ccc31)[C@H](C(=O)N1CCCCCCC1)[C@H]1C(=O)O[C@H](c3ccccc3)[C@H](c3ccccc3)N1[C@@H]2c1ccc(OCCO)cc1  2.18
2. C[C@]1(C(=O)NCCN2CCOCC2)c2ccccc2C(=O)N(Cc2ccc(OC(F)(F)F)cc2)[C@H]1c1ccc(CO)cc1  2.05
3. CC1CC/C=C\[C@H]2OC34C=CCN(c5ccc6ccccc6c5)C(=O)[C@H]3N(C(CO)C(C)C)C(=O)[C@@H]4C2C(=O)O1 (stereo partly specified)  1.93
4. CCCCC(CC)C(O)C1C=CC2C(=O)N(c3ccccc3)C(=O)C2N1Nc1ccc([N+](=O)[O-])cc1 (stereo unspecified)  1.88
5. O=C1O[C@H](c2ccccc2)[C@H](c2ccccc2)N2[C@H]1[C@@H](C(=O)O)[C@]1(C(=O)Nc3ccccc31)[C@H]2c1ccc(O)cc1  1.85
6. COc1cc(OC)c(C(O)C2C=CC3C(=O)N(c4ccccc4)C(=O)C3N2Nc2ccc(C#N)cc2)cc1Br (stereo unspecified)  1.75
7. COCCOC(=O)N1C(=O)[C@@]2(c3cc(C#CCC(C(=O)OC)C(=O)OC)ccc31)[C@H](c1ccc(OCCO)cc1)N1[C@H](c3ccccc3)[C@H](c3ccccc3)OC(=O)[C@H]1[C@@H]2C(=O)N1CCN(c2ncccn2)CC1  1.64
8. CO[C@H]1O[C@H](CO)[C@@H](OC(=O)Nc2ccc(C(F)(F)F)cc2)[C@H](OC(=O)Nc2ccc3c(c2)OCO3)[C@H]1OC(=O)Nc1ccc2c(c1)OCO2  1.6
9. COc1ccc(NC(=O)O[C@H]2[C@H](OC(=O)Nc3ccc4c(c3)OCO4)[C@@H](OC(=O)Nc3ccc4c(c3)OCO4)[C@@H](OC)O[C@@H]2CO)cc1  1.57
10. COc1ccc([Si](C)(C)[C@@H]2[C@@H](CC(=O)N3CCC[C@H]3CO)O[C@]3(C(=O)N(Cc4ccc(N5C(=O)c6cccc7cccc5c67)cc4)c4ccccc43)[C@H]2C)cc1  1.5
11. COc1ccc(NN2C(C(O)c3ccccn3)C=CC3C(=O)N(C4CCCCC4)C(=O)C32)cc1 (stereo unspecified)  1.36
12. C=CC[C@]1(C(=O)N(C)C)N=C(c2ccc(OCCCO)cc2)O[C@H]1c1ccccc1N=[N+]=[N-]  1.3
13. C=CC[C@]12N=C(c3ccc(OCCCO)cc3)O[C@H]1c1ccccc1N(C)C2=O  1.3
14. COC(=O)[C@@]1(Cc2ccccc2)[C@H]2c3cc(C(=O)N4CCCC4)[nH]c3C[C@H]2CN1C(=O)c1ccccc1  1.29
15. COc1cc2c(cc1OC)CN(C(=O)[C@H]1[C@@H]3C(=O)O[C@@H](c4ccccc4)[C@@H](c4ccccc4)N3[C@@H](c3ccc(OCCO)cc3)[C@]13C(=O)Nc1ccc(C#CC4(O)CCCCCC4)cc13)CC2  1.25
16. COC(=O)C1(Cc2ccccc2)C=C2C(=C(C(C)C)C(=O)C2C)CN1 (stereo unspecified)  1.25
17. C[C@@H]1ON(c2ccc(C(=O)OC(C)(C)C)cc2)[C@H](c2ccc(Br)cc2)[C@H]1C(=O)N1C(=O)OC[C@H]1Cc1ccccc1  1.05
18. O=C1O[C@@H](c2ccccc2)[C@@H](c2ccccc2)N2[C@@H](c3ccc(O)cc3)[C@]3(C(=O)Nc4ccc(C#CC5=CCCCC5)cc43)[C@@H](C(=O)N3CCN(c4ncccn4)CC3)[C@H]12  0.901
19. CCOC(=O)[C@H]1C/C=C/C[C@H](C(=O)OCC)C(=O)O[C@H]2[C@@H](OC)O[C@H](CO)[C@@H](OC(=O)CCc3ccccc3)[C@@H]2OC1=O  0.815
20. [N-]=[N+]=Nc1ccccc1[C@@H]1OC(c2ccc(OCCCO)cc2)=N[C@]1(CCS(=O)(=O)c1ccccc1)C(=O)NCCN1CCOCC1  0.806
21. COCCOC(=O)N1C(=O)[C@@]2(c3cc(C#CC4=CCCCC4)ccc31)[C@H](C(=O)N1CCN(c3ncccn3)CC1)[C@H]1C(=O)O[C@H](c3ccccc3)[C@H](c3ccccc3)N1[C@@H]2c1ccc(O)cc1  0.79
22. CN(C)CCCN1C(=O)[C@@]2(c3ccc([N+](=O)[O-])cc3)CC(=O)N(CC34CC5CC(CC(C5)C3)C4)[C@@H]2c2ccc(CO)cc21  0.742
23. COc1cc2c(cc1O)C(C)N(Cc1cc3c(cc1Br)OCO3)CC2 (stereo unspecified)  0.53
24. CCOC(=O)C[C@H]1[C@H](OC(=O)c2ccc(-c3ccccc3)cc2)[C@@H](NC(=O)c2ccc3ccccc3n2)c2cc(OCCCO)ccc2N1C(=O)c1ccccc1  0.464
25. NC(=O)NCC#Cc1ccc2c(c1)[C@]1(C(=O)N2)[C@H](C(=O)Nc2nc3ccccc3s2)[C@H]2C(=O)O[C@H](c3ccccc3)[C@H](c3ccccc3)N2[C@@H]1c1ccc(O)cc1  0.339
26. CCOC(=O)[C@H]1C/C=C/C[C@H](C(=O)OCC)C(=O)O[C@H]2[C@@H](OC)O[C@H](CO)[C@@H](OC(=O)Nc3ccc(OC)cc3)[C@@H]2OC1=O  0.309
27. COc1ccc([Si](C)(C)[C@H]2[C@H](CCn3cc([C@H](O)c4ccccc4)nn3)O[C@@]3(C(=O)N(Cc4ccc(N5CCOC5=O)cc4)c4ccccc43)[C@@H]2C)cc1  0.276
28. CCCCN1CC=CC23O[C@@H]4/C=C\CCC(C)OC(=O)C4[C@H]2C(=O)N(CCCCCCO)[C@@H]3C1=O (stereo partly specified)  0.272
29. CC(C)CCC[C@@H](C)[C@H]1CC[C@@]2(C)C3=C(CC[C@]12C)[C@@]1(C)CC[C@H](OC(=O)c2ccc(Br)cc2)C(C)(C)C1CC3 (stereo partly specified)  0.0933
30. COCCCNC(=O)[C@@H]1c2ccccc2C(=O)N(Cc2ccccc2C(F)(F)F)[C@H]1c1ccc(CO)cc1  0.068
31. COc1c(C)cc(-c2cc3c(c(Cc4ccccc4)n2)[Si](C(C)C)(C(C)C)OC3)cc1C  -0.0762
32. COc1c(C)cc(-c2cc3c(c(-c4ccccc4)n2)[Si](C(C)C)(C(C)C)OC3)cc1C  -0.112
33. Cc1ccc(F)cc1S(=O)(=O)N[C@@H]1CCN(Cc2ccc(OC(C)C)cc2)C1  -0.136
34. C[C@@H](OCc1ccccc1)C1NC(=O)[C@@]23C(=O)N[C@@H](Cc4ccccc4)C2[C@H](C)[C@@]2(C)O[C@H]2C3/C=C/C/C=C\CNC(=O)CNC1=O (stereo partly specified)  -0.366
35. CCCC[C@@H]1C[C@H]1[C@@H](NC(=O)c1cccnc1)c1ccc(-c2ccccc2)cc1  -0.401
36. CC(C)CN1C(=O)[C@@]2(Cc3ccccc31)c1ccccc1C(=O)N(Cc1ccccc1C(F)(F)F)[C@H]2c1ccc(CO)cc1  -0.84
